Test results published in PubChem BioAssay (NCATS).
Several values for one entry are separate records, joined by “and”; a condition that tells them apart may be missing. Equal entries are not always repeated. Results filed as inconclusive are left out. Activity calls are given as the source filed them. Unless noted, calls follow the shape of the dose curve; as a rule, active = well fitted curve in either direction with a large enough effect (not every such curve was filed as active); inconclusive = small, poorly fitted or top-dose-only effect, or another doubt; inactive = flat fitted curve, though single readings scatter.

Experiments:
[1] = AP1 Signaling Pathway (AID 357); conditions: ME-180 AP-1-bla reporter, EGF-induced, beta-lactamase ratio, 5 h;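 also: ME-180 reporter cells stimulated with EGF at its EC50 level; % is scaled to controls: 0 for no effect and ±100 for the full control effect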
Summary of the method: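 In this screen, ME-180 cells in Opti-MEM with 0.5% dialyzed FBS received EC50 EGF and compound titrations for 5 h. AP-1 reporter beta-lactamase was detected via CCF4 ratio, giving AC50 for positive and negative modulators.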

[2] = molecular target: Cytochrome P450 1A2 (Homo sapiens) (UniProt P05177); assay: p450-cyp1a2 (AID 410; calls by dose curve; also: potency is read from the fitted curve at half-maximal effect;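 as to activity change, negative = inhibition: -100% = full effect of reference inhibitor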); conditions: recombinant CYP1A2, luciferin-ME demethylation, luminescence; series mostly up to 25.6 µM
Summary of the method: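 20nM CYP1A2 with 100uM Luciferin-ME (at Km) in 100mM KPO4; compound preincubated 10 min, NADPH regeneration added, 60 min at room temperature. Luciferin quantified by luminescence after detection reagent; normalized to 57 uM furafylline.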

[3] = NFAT Signaling Pathway (AID 444); conditions: Jurkat NFAT-bla M1, carbachol, beta-lactamase ratio, 5 h;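 also: carbachol stimulus at about its EC50 of 1 µM final; % is scaled to controls: 0 for no effect and ±100 for the full control effect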
Summary of the method: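 Jurkat cells carrying an NFAT-driven β-lactamase reporter and co-transfected muscarinic M1 receptor were treated with compound plus carbachol (1 uM final, an EC50 level) for 5 h at 37 °C. CCF4 loading followed for 1 h at RT; 460/530 nm ratio gave %activity.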

[4] = Stat Signaling Pathway (AID 446); conditions: ME-180 SIE beta-lactamase reporter, IL-6 stimulated, 5 h;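 also: ME-180 cervical cancer cells given 40 pM IL-6 alongside compound; SIE-controlled beta-lactamase reporter measured as 460/530 nm FRET emission ratio; % is scaled to controls: 0 for no effect and ±100 for the full control effect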
Summary of the method: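 Screening format detects activators and inhibitors alike: ME-180 SIE-bla cells stimulated at 40 pM IL-6 for 5 hrs with compound, then dual-emission beta-lactamase read at 405 nm excitation.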

[5] = molecular target: Mitogen-activated protein kinase 10 (Mus musculus) (UniProt Q61831); assay: JNK3 AlphaScreen Assay (AID 530); conditions: JNK3 lysate, c-Jun phosphorylation; series mostly up to 25.6 µM;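 also: kinase came from lysate of stimulated human HepG2 cells; signal reports phosphorylation of biotinylated GST-cJun 1-79 at Ser73 with 10 µM ATP; % is scaled to controls: 0 for no effect and ±100 for the full control effect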
Summary of the method: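 Inhibitors reduce antibody binding to phosphorylated biotin-cJun, lowering AlphaScreen luminescence. Lysates from HepG2 cells pre-activated by IL-1beta plus TNF-alpha supplied JNK3; compounds were titrated.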

[6] = Cell Viability - Jurkat (AID 426;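 active = dose-dependent loss of cell ATP signal giving a full or clear fitted curve, ranked by lower potency value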; also: potency is read from the fitted curve at half-maximal effect); conditions: qHTS
Summary of the method: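 Jurkat (Clone E6-1) cells, 5000/well in complete medium, exposed to compounds for 40 hr at 37C; intracellular ATP measured by CellTiter-Glo luminescence after 20 min at room temperature. AC50 from Hill fits.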

[7] = Cell Viability - SK-N-SH (AID 435; calls by dose curve; also: potency is read from the fitted curve at half-maximal effect); conditions: SK-N-SH neuroblastoma cell viability qHTS
Summary of the method: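 qHTS cytotoxicity: CellTiter-Glo ATP luminescence after 40 h compound exposure of human neuroblastoma SK-N-SH cells at 37 °C. AC50 derived by Hill-equation fitting, with DMSO as basal and 100 uM tamoxifen as full inhibition.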

[8] = molecular target: Glucocorticoid receptor (Homo sapiens) (UniProt P04150); assay: GR-GFP Redistribution (AID 450;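 active = compounds whose dose series gives a full or clear partial fitted curve of increased nuclear translocation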; also: potency is read from the fitted curve at half-maximal effect); conditions: U2OS GR-GFP nuclear translocation, laser cytometry, 2 h
[9] = molecular target: Glucocorticoid receptor (Homo sapiens) (UniProt P04150); assay: GR-EFC Redistribution (AID 451; calls by dose curve; also: potency is read from the fitted curve at half-maximal effect); conditions: CHO-K1 GR-EFC translocation, beta-gal luminescence, 2 h
Summary of the method: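 CHO-K1 cells stably expressing nuclear-localized β-gal enzyme acceptor and GR fused C-terminally to the enzyme donor fragment; ligand-driven nuclear translocation restores β-gal by complementation. Compounds titrated up to 46 uM final, 2 h at 37 °C; luminescence read.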

[10] = Cell Viability - N2a (AID 540; active = well fitted curve in the direction sought with a large enough effect; an effect the other way counts as inactive or inconclusive;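 also: plate controls were DMSO alone for no effect and tamoxifen control for full effect; nearly all actives have a fitted effect of over 45% in size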); conditions: N2a mouse neuroblastoma cell viability; activity change, negative = cytotoxicity: at 92.2 µM (top of the series)
Summary of the method: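 Mouse neuroblastoma N2a cells, 1500/well, exposed to compounds 40 h at 37 °C in complete medium. Viability measured as cellular ATP by CellTiter-Glo luminescence; AC50 from Hill fits of concentration-response.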

[11] = Cell Viability - NIH 3T3 (AID 541; active = well fitted curve in the direction sought with a large enough effect; an effect the other way counts as inactive or inconclusive;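 also: plate controls were DMSO alone for no effect and tamoxifen positive control for full effect; nearly all actives have a fitted effect of over 25% in size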); conditions: NIH 3T3 cell viability, qHTS; activity change, negative = cytotoxicity: at 92.2 µM (top of the series)
Summary of the method: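 Mouse NIH 3T3 fibroblasts, 1000 cells/well, rested 5 hr at 37 °C, then exposed to compound for 40 hr at 37 °C in complete medium. Viability read as intracellular ATP by CellTiter-Glo luminescence; AC50 from Hill-equation fits of concentration-response data.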

[12] = Cell Viability - HUV-EC-C (AID 542; active = well fitted curve in the direction sought with a large enough effect; an effect the other way counts as inactive or inconclusive; also: % is scaled to controls: 0 for no effect and ±100 for the full control effect; nearly all actives have a fitted effect of over 35% in size); conditions: HUV-EC-C endothelial cell viability, qHTS; series mostly up to 92.2 µM
Summary of the method: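 HUV-EC-C human vascular endothelial cells, 1000/well, exposed to compound for 40 hr at 37 °C in complete medium. Intracellular ATP was read by CellTiter-Glo luminescence. AC50 came from Hill-equation fits of concentration-response data.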

[13] = Cell Viability - SH-SY5Y (AID 544; active = well fitted curve in the direction sought with a large enough effect; an effect the other way counts as inactive or inconclusive;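 also: 0% = DMSO alone and -100% = 100 µM tamoxifen; nearly all actives have a fitted effect of over 55% in size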); conditions: SH-SY5Y neuroblastoma cell viability; viability change, negative = cytotoxic: at 92.2 µM (top of the series)
Summary of the method: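 SH-SY5Y human neuroblastoma cells (1500/well) incubated 5 h, then compound-treated 40 h at 37 °C in complete medium. Viability read as intracellular ATP by CellTiter-Glo luminescence after 20 min; AC50 from Hill-equation fits of qHTS concentration-response.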

[14] = Cell Viability - Renal Proximal Tubule (AID 545; active = well fitted curve in the direction sought with a large enough effect; an effect the other way counts as inactive or inconclusive;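 also: 0% = DMSO only and -100% = 100 µM tamoxifen; nearly all actives have a fitted effect of over 40% in size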); conditions: renal proximal tubule cells viability, primary cells of rat origin; activity change, negative = cytotoxicity: at 91.7 µM (top of the series)
Summary of the method: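 Viability taken as intracellular ATP (CellTiter-Glo luminescence) after 40 hr, 37 °C compound treatment of primary proximal tubule cells from rat kidney, 1000 cells/well; Hill-equation fits of qHTS concentration-response data gave AC50.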

[15] = Cell Viability - Mesenchymal (AID 546; active = well fitted curve in the direction sought with a large enough effect; an effect the other way counts as inactive or inconclusive;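 also: cells exposed to compound for 40 hours before reading; 0% = DMSO only and -100% = 100 µM tamoxifen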); conditions: mesenchymal cells viability, qHTS; activity change, negative = cytotoxicity: at 91.7 µM (top of the series)
Summary of the method: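 Normal human renal glomerulus-derived kidney mesenchymal cells, 1000 per well in complete medium, were treated with compounds for 40 hr at 37 °C. Viability was read as intracellular ATP by CellTiter-Glo luminescence; AC50 values came from Hill-equation fits of qHTS concentration-response data.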

[16] = molecular target: Lysosomal acid glucosylceramidase (Homo sapiens) (UniProt P04062); assay: Glucocerebrosidase-p2 (AID 348; in the data active = potency below about 10 µM; also: potency is read from the fitted curve at half-maximal effect); conditions: purified GBA, blue fluorogenic substrate, 40 min
Summary of the method: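 Compounds titrated from 0.6 nM upwards against 0.2 nM enzyme in pH 5.9 citric acid/KH2PO4, taurocholate, tween-20; blue fluorogenic substrate 80 uM, 40 min room temperature, stopped and read Ex 365/Em 440 for AC50.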

Glucocorticoid receptor (Homo sapiens), sequence (P04150 whole entry, looked up, the tested form may be a part): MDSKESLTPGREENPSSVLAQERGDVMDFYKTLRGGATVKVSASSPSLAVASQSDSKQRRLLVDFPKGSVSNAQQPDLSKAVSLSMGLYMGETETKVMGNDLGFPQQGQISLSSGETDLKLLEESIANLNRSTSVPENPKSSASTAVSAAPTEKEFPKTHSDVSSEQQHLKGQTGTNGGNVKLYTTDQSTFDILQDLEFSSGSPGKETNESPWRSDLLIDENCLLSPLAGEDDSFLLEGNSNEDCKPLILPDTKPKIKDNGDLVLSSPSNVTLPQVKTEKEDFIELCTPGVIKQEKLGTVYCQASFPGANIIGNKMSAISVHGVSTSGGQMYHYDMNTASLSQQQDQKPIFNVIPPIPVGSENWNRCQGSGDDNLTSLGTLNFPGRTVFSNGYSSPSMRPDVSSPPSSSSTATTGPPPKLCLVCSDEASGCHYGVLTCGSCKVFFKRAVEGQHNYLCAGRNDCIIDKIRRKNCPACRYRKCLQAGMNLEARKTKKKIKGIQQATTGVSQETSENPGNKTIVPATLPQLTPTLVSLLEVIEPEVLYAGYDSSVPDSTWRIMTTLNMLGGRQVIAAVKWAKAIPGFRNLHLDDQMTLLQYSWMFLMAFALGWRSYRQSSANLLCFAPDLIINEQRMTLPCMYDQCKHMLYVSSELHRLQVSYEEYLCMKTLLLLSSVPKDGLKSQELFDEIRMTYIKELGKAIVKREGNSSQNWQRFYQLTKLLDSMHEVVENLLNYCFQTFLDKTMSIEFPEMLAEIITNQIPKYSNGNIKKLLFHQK
Cytochrome P450 1A2 (Homo sapiens), sequence (P05177 whole entry, looked up): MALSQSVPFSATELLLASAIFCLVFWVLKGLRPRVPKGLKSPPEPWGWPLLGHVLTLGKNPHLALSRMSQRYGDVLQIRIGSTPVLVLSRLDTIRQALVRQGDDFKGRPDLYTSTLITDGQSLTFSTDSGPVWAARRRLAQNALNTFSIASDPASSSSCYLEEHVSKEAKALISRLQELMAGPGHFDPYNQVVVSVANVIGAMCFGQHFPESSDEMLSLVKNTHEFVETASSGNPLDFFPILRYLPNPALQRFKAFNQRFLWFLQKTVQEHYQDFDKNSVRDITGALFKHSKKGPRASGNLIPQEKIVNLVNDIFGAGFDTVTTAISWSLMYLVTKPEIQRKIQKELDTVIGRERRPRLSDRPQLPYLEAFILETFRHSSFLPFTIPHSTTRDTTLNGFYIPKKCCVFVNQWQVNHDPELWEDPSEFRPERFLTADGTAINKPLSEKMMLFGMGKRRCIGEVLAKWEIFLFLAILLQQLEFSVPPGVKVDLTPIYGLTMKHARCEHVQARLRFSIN
Lysosomal acid glucosylceramidase (Homo sapiens), sequence (P04062 whole entry, looked up): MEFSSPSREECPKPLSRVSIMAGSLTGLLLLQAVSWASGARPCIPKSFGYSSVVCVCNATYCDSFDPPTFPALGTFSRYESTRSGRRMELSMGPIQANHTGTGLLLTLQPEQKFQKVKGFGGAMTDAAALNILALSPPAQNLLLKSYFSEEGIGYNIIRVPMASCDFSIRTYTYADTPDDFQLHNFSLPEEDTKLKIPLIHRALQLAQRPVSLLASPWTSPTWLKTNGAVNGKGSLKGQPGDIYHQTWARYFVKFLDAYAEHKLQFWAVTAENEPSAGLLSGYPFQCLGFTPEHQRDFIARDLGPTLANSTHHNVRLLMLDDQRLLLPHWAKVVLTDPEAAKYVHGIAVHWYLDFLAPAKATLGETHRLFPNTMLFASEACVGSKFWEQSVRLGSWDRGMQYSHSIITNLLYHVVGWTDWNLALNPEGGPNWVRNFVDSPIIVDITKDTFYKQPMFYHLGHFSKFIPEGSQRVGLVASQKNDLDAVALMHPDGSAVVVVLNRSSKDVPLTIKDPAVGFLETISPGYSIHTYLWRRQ

CC(O)(P(=O)(O)O)P(=O)(O)O
inactive: activity change, negative = inhibition ([1]; at 17.2 µM (top of the series)) -1.23% | Potency [2] | activity change, negative = inhibition ([3]; at 17.2 µM (top of the series)) -2.6% | activity, negative = inhibition ([4]; at 17.2 µM (top of the series)) 3.57% | outcome [5]

C=C(CC)C(=O)c1ccc(OCC(=O)O)c(Cl)c1Cl
inactive: activity change, negative = inhibition ([1]; at 17.2 µM (top of the series)) -11.1% and -7.79% | Potency [2] | activity, negative = inhibition ([4]; at 17.2 µM (top of the series)) -17.9% | Potency [8] > 20.6 µM | Potency [9] > 20.6 µM | outcome [5] | Potency [12] | activity change, negative = cytotoxicity [15] -21.9%
active: Potency [6] 9.25 µM | Potency [7] 45.3 µM | activity change, negative = inhibition ([3]; at 17.2 µM (top of the series)) -133% | activity change, negative = cytotoxicity [10] -112% | activity change, negative = cytotoxicity [11] -86.1% | viability change, negative = cytotoxic [13] -99.4% | activity change, negative = cytotoxicity [14] -86.3%

CC(C)COC(=O)OCN1C(=O)CN(CCN2CC(=O)N(COC(=O)OCC(C)C)C(=O)C2)CC1=O
inactive: activity change, negative = inhibition ([1]; at 38 µM (top of the series)) 5.55% | Potency [2] | activity change, negative = inhibition ([3]; at 38 µM (top of the series)) 7.64% | activity, negative = inhibition ([4]; at 38 µM (top of the series)) -1.3% | Potency [8] > 46 µM | Potency [9] > 46 µM | outcome [5]

Cc1ccnc(NS(=O)(=O)c2ccc(N)cc2)n1
inactive: activity change, negative = inhibition ([1]; at 17.2 µM (top of the series)) 17.4% | Potency [2] | activity change, negative = inhibition ([3]; at 17.2 µM (top of the series)) 0.552% | activity, negative = inhibition ([4]; at 17.2 µM (top of the series)) -12.6% | Potency [8] > 20.6 µM | Potency [9] > 20.6 µM | outcome [5]

O=C(CCCN1CCC(O)(c2ccc(Br)cc2)CC1)c1ccc(F)cc1
inactive: activity change, negative = inhibition ([1]; at 17.2 µM (top of the series)) 13.1% | activity change, negative = inhibition ([3]; at 17.2 µM (top of the series)) -24.7% | activity, negative = inhibition ([4]; at 17.2 µM (top of the series)) 1.5% | Potency [8] > 20.6 µM | Potency [9] > 20.6 µM | outcome [5]
active: Potency [2] 5.01 µM

Cc1cc(N)c2cc(NC(=O)Nc3ccc4nc(C)cc(N)c4c3)ccc2n1
inactive: Potency [16] > 11.4 µM | activity change, negative = inhibition ([1]; at 7.69 µM (top of the series)) 14% | Potency [2] | activity change, negative = inhibition ([3]; at 7.69 µM (top of the series)) -11.7% | activity, negative = inhibition ([4]; at 7.69 µM (top of the series)) -4.38% | outcome [5]

Cc1c(N(C)CS(=O)(=O)O)c(=O)n(-c2ccccc2)n1C
inactive: activity change, negative = inhibition ([1]; at 17.2 µM (top of the series)) 6.43% | Potency [2] | activity change, negative = inhibition ([3]; at 17.2 µM (top of the series)) -4.94% | activity, negative = inhibition ([4]; at 17.2 µM (top of the series)) -1.51% | Potency [8] > 20.6 µM | Potency [9] > 20.6 µM | outcome [5]

C1CCc2nnnn2CC1
inactive: activity change, negative = inhibition ([1]; at 17.2 µM (top of the series)) 8.91% | activity change, negative = inhibition ([1]; at 38 µM (top of the series)) 6.67% | Potency [2] | activity change, negative = inhibition ([3]; at 17.2 µM (top of the series)) -9.11% | activity change, negative = inhibition ([3]; at 38 µM (top of the series)) -6.06% | activity, negative = inhibition ([4]; at 17.2 µM (top of the series)) 5.56% | activity, negative = inhibition ([4]; at 38 µM (top of the series)) -9.49% | outcome [5]
